# Data taken from article PMC4336329 (PLoS ONE, 2015).
# About 14,000 (4.5%) of roughly 310,000 compounds showed an effect of 50% or more. The effect is printed as a negative number. The full list was thinned out, with strong results kept by preference.
# Target: human ether-à-go-go-related gene (hERG) potassium channel (human, UniProt Q12809)
# Assay: primary screen, population patch clamp on CHO cells stably expressing hERG; higher = less effect of the substance
# 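Further: peak tail current of the secondary pulse compared with the same well before compound.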
# Chain of human ether-à-go-go-related gene (hERG) potassium channel (Q12809 whole entry, looked up): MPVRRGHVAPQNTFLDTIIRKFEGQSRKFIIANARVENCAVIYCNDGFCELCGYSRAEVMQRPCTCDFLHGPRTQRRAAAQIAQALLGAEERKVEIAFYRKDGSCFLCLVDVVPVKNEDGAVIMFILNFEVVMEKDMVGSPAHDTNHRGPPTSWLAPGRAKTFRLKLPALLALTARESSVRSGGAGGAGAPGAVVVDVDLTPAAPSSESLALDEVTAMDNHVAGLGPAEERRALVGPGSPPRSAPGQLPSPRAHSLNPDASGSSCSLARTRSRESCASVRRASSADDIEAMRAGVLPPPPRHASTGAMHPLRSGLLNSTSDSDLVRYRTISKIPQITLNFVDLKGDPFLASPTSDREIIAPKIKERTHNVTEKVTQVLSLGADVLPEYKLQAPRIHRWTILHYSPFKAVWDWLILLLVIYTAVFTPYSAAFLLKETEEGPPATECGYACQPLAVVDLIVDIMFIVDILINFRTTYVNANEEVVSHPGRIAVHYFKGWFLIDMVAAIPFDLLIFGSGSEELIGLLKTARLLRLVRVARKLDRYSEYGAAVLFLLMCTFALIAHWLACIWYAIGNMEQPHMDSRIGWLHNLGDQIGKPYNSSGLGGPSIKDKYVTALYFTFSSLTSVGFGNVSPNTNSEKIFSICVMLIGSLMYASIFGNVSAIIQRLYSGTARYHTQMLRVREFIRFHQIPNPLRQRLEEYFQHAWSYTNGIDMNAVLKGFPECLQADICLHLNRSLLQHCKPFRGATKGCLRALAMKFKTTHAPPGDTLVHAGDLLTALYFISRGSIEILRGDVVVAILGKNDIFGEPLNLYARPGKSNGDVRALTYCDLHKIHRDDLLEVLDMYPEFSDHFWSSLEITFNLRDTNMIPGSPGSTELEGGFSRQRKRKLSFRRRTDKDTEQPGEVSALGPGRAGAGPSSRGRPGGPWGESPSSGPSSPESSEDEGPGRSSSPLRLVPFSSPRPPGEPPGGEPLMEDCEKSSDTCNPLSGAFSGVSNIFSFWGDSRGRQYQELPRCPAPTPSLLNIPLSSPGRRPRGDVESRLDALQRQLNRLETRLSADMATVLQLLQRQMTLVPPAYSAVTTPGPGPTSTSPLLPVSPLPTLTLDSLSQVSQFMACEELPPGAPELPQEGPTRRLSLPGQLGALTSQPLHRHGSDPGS
row,Structure (SMILES),"hERG current change (%, negative = inhibition) at 10uM [%]"
1,CN1CCN(c2nc3c(c(=O)[nH]c(=O)n3C)n2Cc2ccc([N+](=O)[O-])cc2)CC1,-59
2,Cc1ccc2nc(N(CCCN(C)C)C(=O)c3ccco3)sc2c1.Cl,-65.4
3,CC1CN(CC(=O)NC(C)c2ccccc2)CC(C)O1 (centres unmarked),9.23
4,CC1C/C(=C/c2cccn2C)C(=O)/C(=C/c2cccn2C)C1 (centres unmarked),9.5
5,O=C(NC1CCCCC1)c1ccccc1NC(=O)C1CC(=O)N(c2ccccc2)C1 (centres unmarked),-76.8
6,Cc1ccccc1N1CC(O)(c2ccccc2)[N+]2=C1SCC2.[Br-] (centres unmarked),-19.5
7,Clc1ccc(-c2ccnc(Oc3ccc4ccccc4c3)n2)cc1,7.34
8,c1ccc(CN2CCOCCOCCOCC2)cc1,15.6
9,Cc1c(/C=C/C(=O)c2cccs2)cnn1C,-0.723
10,Cc1ccc(S(=O)(=O)N(C)c2c(C)ccc(S(=O)(=O)N3CCN(C=O)CC3)c2C)cc1,-42.8
11,CCCCCCNS(=O)(=O)c1ccc(Cl)s1,-12.9
12,Cc1cccc(NC(=S)NC2CC3CCC(C2)N3Cc2ccco2)c1 (centres unmarked),-43.5
13,CSc1ccc(/C=N/n2c(C)cc(C)cc2=O)cc1,-2.09
14,Cc1ccc(/C=C(\NC(=O)c2ccccc2)C(=O)NCC2CCCO2)o1 (centres unmarked),-5.4
15,C=CCn1c(SCC(=O)Nc2ccc(S(N)(=O)=O)cc2)nnc1-c1cnccn1,13
16,O=C(NCc1ccc(Cl)cc1)C(=O)NCC1OCCN1C(=O)c1cccs1 (centres unmarked),-7.77
17,COCc1ccc(C(=O)N(C)CC2CCCN(CCc3ccccc3F)C2)o1 (centres unmarked),-41
18,CC(C)(C)c1cc(CN2CCCC(O)C2)c(O)c(C(C)(C)C)c1 (centres unmarked),-13.9
19,Cc1cccc(-c2cc3nc(C)c(C)c(NCCCn4ccnc4)n3n2)c1,-68.9
20,CSc1ccc(C(=O)C2CCCN(C(=O)CCCn3cncn3)C2)cc1 (centres unmarked),-40.5
21,Oc1ccccc1/C=N/c1c(-c2ccco2)nc2ccccn12,-4.17
22,Cc1ccc(NC(=O)CSc2nnc(C3CC3)n2CC2CCCO2)cc1C (centres unmarked),-24
23,Cc1ccc(CSc2ccc(S(=O)(=O)N3CCCC3)cn2)cc1,-4.27
